EphB4 antag = blocks human EphB4 binding to ephrin-B2; P54760; EphB4 LBD / TNYL-RAW-Alexa532 peptide, fluorescence polarization; inhibition, % at 7 µM; 97,000 tested, 0.15% active; AID 720;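 active = inhibition above the screen-wide mean inhibition plus 3 SD, cut at about 15% in these data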;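 note: 0% = DMSO wells and 100% = excess unlabeled TNYL-RAW peptide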
ERa coact pot = ER-alpha (human) coactivator binding potentiation | 86,000 tested, 1.3% active | TR-FRET ERalpha-LBD/SRC-Cy5 coactivator binding, 2 h; 100 = basal binding, no effect | coactivator binding (% of control), % at 25.6 µM | AID 639 | P03372; in the data active = activity above about 200%;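 note: binding measured in presence of low estradiol as agonist stimulus; 0% = peptide alone without receptor and 100% = receptor with peptide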
Target sequence (P03372 whole entry, looked up, the tested form may be a part): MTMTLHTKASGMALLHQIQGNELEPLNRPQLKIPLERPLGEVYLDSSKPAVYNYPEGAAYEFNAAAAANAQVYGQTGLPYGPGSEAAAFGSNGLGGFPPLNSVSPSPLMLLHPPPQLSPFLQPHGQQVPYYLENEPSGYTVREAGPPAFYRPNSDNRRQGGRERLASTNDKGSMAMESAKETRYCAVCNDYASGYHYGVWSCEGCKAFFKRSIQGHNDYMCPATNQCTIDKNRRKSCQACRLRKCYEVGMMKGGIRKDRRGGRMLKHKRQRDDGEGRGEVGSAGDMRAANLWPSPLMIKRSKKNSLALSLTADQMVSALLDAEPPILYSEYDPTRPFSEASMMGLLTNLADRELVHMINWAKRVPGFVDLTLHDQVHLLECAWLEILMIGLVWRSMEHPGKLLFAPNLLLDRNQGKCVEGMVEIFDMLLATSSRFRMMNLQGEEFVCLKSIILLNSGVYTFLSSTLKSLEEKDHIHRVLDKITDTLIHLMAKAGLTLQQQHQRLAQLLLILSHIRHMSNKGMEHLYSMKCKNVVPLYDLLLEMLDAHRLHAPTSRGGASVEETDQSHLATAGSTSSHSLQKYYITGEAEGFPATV
ERa SRC1 inh = ER-alpha (human) coactivator binding inhibition | P03372 | TR-FRET ER-alpha LBD / SRC-1 peptide, estradiol-bound | inhibition, % at 25.6 µM | 86,000 tested, 1.7% active | AID 629; in the data active = inhibition above about 50%;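 note: 0% = receptor plus peptide control and 100% = peptide only without receptor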
ERb coact inh = blocks coactivator binding to human estrogen receptor beta. inhibition, % at 25.6 µM. 86,000 tested, 1.3% active. AID 633. TR-FRET ER-beta LBD / SRC1-Cy5 peptide binding; receptor agonist-loaded with 1 µM estradiol;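 active = compounds whose percent inhibition of the receptor-coactivator binding signal exceeds about 50% in the single-dose screen, limit read from the data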;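 note: 0% = receptor plus peptide wells without compound and 100% = peptide-only wells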
* = called active by the depositor; [ ] = another dose, or the depositor's remark. This is a sample that favours compounds with a hit; in the whole collection about 2.8% have one here.

O=C(Nc1nc(-c2ccccc2)cs1)c1ccc(Br)o1 was read as EphB4 antag -6.
For NC(=O)c1ccc([N+](=O)[O-])cc1SCc1ccccc1 the results were EphB4 antag -5, ERa coact pot 54, ERa SRC1 inh 39 and ERb coact inh 53*[fluorescence artefact?].
`Cc1cc([N+](=O)[O-])ccc1NCc1ccccc1` gave EphB4 antag 5.
Screening COc1nc(-c2ccc(C)cc2)ccc1-c1noc(-c2cccnc2)n1 returned ERa coact pot 557*[fluorescence artefact?], ERa SRC1 inh 21 and ERb coact inh 5.
`COC(=O)c1ccc2c(c1)N(Cc1nc(-c3ccc(Cl)cc3)oc1C)C(=O)C1CCCN21` (stereo not given) gave ERa coact pot 113, ERa SRC1 inh 1 and ERb coact inh 5.
Oc1ccc(Nc2nc3ccccc3nc2Nc2ccc(O)cc2)cc1 was read as EphB4 antag 3, ERa coact pot 14, ERa SRC1 inh 73*[fluorescence artefact?] and ERb coact inh 83*[fluorescence artefact?].
For CC(C)c1nc(SCC(=O)c2ccccc2)c2c(=O)n(C)c(=O)n(C)c2n1 the results were EphB4 antag 5.
For Cc1cc(C(=O)O)ccc1-n1c(C)ccc1C the results were EphB4 antag 6, ERa coact pot 22, ERa SRC1 inh 57* and ERb coact inh 49.
CCN(c1ccccc1)S(=O)(=O)c1ccc2[nH]cc(C(=O)NCCOC)c(=O)c2c1 was read as EphB4 antag -4, ERa coact pot 46, ERa SRC1 inh 50* and ERb coact inh 22.
CCOC(=O)c1cc2sc(C)cc2n1CC(=O)NCCc1ccccc1 was read as EphB4 antag 9, ERa coact pot 932*[fluorescence artefact?], ERa SRC1 inh -41 and ERb coact inh -10.
`COc1ccc(CC(=O)OCC(=O)Nc2ncc(Cl)cc2Cl)cc1` gave EphB4 antag -2, ERa coact pot 53, ERa SRC1 inh 52*[fluorescence artefact?] and ERb coact inh 43.
Screening CCC(=O)Nc1ccc2c(c1)nc(CN1CCN(C(C)=O)CC1)n2C returned EphB4 antag 5, ERa coact pot 100, ERa SRC1 inh -9 and ERb coact inh -11.
Fc1ccc(-c2ccnc(=S)[nH]2)cc1 was read as EphB4 antag 1.
`CSc1nnc(Cn2c(=O)sc3ccccc32)n1-c1cccc(Cl)c1` gave EphB4 antag 9, ERa coact pot 101, ERa SRC1 inh -3 and ERb coact inh 1.
For Cc1ccc2[nH]c(=O)c(-c3nc4cc(C)ccn4c3NCc3ccco3)cc2c1 the results were ERa coact pot 151, ERa SRC1 inh 73*[fluorescence artefact?] and ERb coact inh 39.
`COc1ccccc1-c1cc2nc(C)c(CCC(=O)NCc3ccco3)c(C)n2n1` gave ERa coact pot 108, ERa SRC1 inh 4 and ERb coact inh -8.
Screening O=C1NN(c2ccccc2)C(=O)/C1=C\c1cccc(OC(=O)c2cccs2)c1 returned EphB4 antag 7, ERa coact pot 117, ERa SRC1 inh 37 and ERb coact inh 9.
Screening COc1ccc(Nc2nnc(SCc3cc([N+](=O)[O-])cc4c3OCOC4)s2)cc1 returned EphB4 antag 1.
For COc1ccc(-c2ccc(-c3noc(-c4ccccc4OC)n3)c(OC)n2)cc1 the results were EphB4 antag 2, ERa coact pot 231*, ERa SRC1 inh 33 and ERb coact inh 4.
Screening Cc1nc(/C=[N+](\[O-])C(C)(C)/C=N/O)n(O)c1C returned EphB4 antag -1, ERa coact pot 114, ERa SRC1 inh -5 and ERb coact inh 56*[fluorescence artefact?].
Screening Cc1onc(-c2ccccc2)c1C(=O)Nc1nc(-c2cc(F)ccc2F)cs1 returned EphB4 antag -1, ERa coact pot 208*[fluorescence artefact?], ERa SRC1 inh 6 and ERb coact inh 19.
N#CC1=C(SCC(=O)Nc2cccc3cccnc23)NC(=O)C(C#N)C12CCCCC2 (stereo not given) was read as EphB4 antag 0, ERa coact pot 51, ERa SRC1 inh 66*[fluorescence artefact?] and ERb coact inh 51*.
For COCCn1c(-c2ccc(-c3ccccc3Cl)o2)nc2c1c(=O)[nH]c(=O)n2CC(C)C the results were EphB4 antag -3, ERa coact pot 208*, ERa SRC1 inh 8 and ERb coact inh 9.
Cn1c(C(=O)OC(C(=O)NC2CCCCC2)c2ccncc2)cc2sccc21 (stereo not given) was read as EphB4 antag -9, ERa coact pot 263*[fluorescence artefact?], ERa SRC1 inh 42 and ERb coact inh 27.
Cc1ccc(Nc2cnn(C34CC5CC(CC(CC(=O)O)(C5)C3)C4)c(=O)c2Cl)cc1 was read as EphB4 antag 52*, ERa coact pot 117, ERa SRC1 inh 8 and ERb coact inh 1.
For COc1ccc(-c2ccc(-c3noc(-c4ccc(OC)c(OC)c4)n3)c(OC)n2)cc1 the results were ERa coact pot 87, ERa SRC1 inh 80* and ERb coact inh 44.
Screening COc1ccc(C)cc1-n1nnnc1SCC(=O)NC(=O)NCc1ccco1 returned EphB4 antag 3, ERa coact pot 50, ERa SRC1 inh 73* and ERb coact inh 46.
For CCn1c(NN)nc2sc3c(c2c1=O)CCC3 the results were EphB4 antag 13, ERa coact pot 47, ERa SRC1 inh 18 and ERb coact inh 52*.
`O=C(Nc1ccc(-c2nc3cccnc3s2)cc1)c1ccco1` gave ERa coact pot 156, ERa SRC1 inh 56*[fluorescence artefact?] and ERb coact inh 41.
For O=C(CSc1nnc(-c2csc3c2CCCC3)o1)Nc1ccccc1 the results were EphB4 antag -2, ERa coact pot 111, ERa SRC1 inh -7 and ERb coact inh 2.
COc1ccc(S(=O)(=O)Cc2ccc(C(=O)N3CCN(Cc4ccccc4)CC3)o2)cc1 was read as ERa coact pot 139, ERa SRC1 inh -5 and ERb coact inh 1.
For CCOc1ccc2nc(SCC(=O)c3ccc(C)s3)sc2c1 the results were EphB4 antag -2, ERa coact pot 221*, ERa SRC1 inh 22 and ERb coact inh 0.
COc1nc(C)ccc1-c1noc(-c2ccco2)n1 was read as EphB4 antag 2, ERa coact pot 111, ERa SRC1 inh -24 and ERb coact inh 22.
`Cc1ccc(C(=O)NNC(=O)c2ccc(SCC3CCCO3)c([N+](=O)[O-])c2)cc1` (stereo not given) gave EphB4 antag 2, ERa coact pot 100, ERa SRC1 inh 0 and ERb coact inh 3.
O=C(Nc1ccncc1)C1c2ccccc2Oc2ccccc21 was read as EphB4 antag 2, ERa coact pot 102, ERa SRC1 inh 98*[fluorescence artefact?] and ERb coact inh 9.
CC(SCCc1ccccn1)C(=O)O (stereo not given) was read as ERa coact pot 98, ERa SRC1 inh 12 and ERb coact inh -2.
